Dicer processing: inhibitors of human Dicer processing of pre-microRNA; cat-ELCCA pre-miR-21 Dicer processing, chemiluminescence; hits give high values; z-score at 25 µM; Q9UPY3; actives 6% (n = 47,000); in the data active means z-score above about 3, passing the limit was not always enough;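 further: plate controls were vehicle for no effect and no enzyme for full effect; higher signal means more uncleaved substrate so more Dicer inhibition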
The depositor's hits bear a star. Only a selection was taken, and hits are over-represented in it overall.

How did O/C(=C\c1nc2ccccc2[nH]1)c1cc(Cl)c(O)cc1O do in these assays?
Dicer processing: 2.58

Results for Cc1ccc(NC(=O)CC(C)CC(=O)O)cc1 (configuration not stated) ?
Dicer processing: 1.23

What do the screens show for `FC(F)(F)c1ccc2nc(SCc3cc(Cl)cc4c3OCOC4)[nH]c2c1`?
Dicer processing: -0.76

Results for Cc1ccc(S(=O)(=O)Nc2ccc(N(C)S(=O)(=O)c3ccc(C)cc3)cc2)cc1 ?
Dicer processing: 0.4

What do the screens show for `O=S(=O)(Nc1ccc2c(c1)OCCO2)c1cc(S(=O)(=O)c2ccccc2)cs1`?
Dicer processing: 2.38

What do the screens show for `CN(C)/C=C/C(=O)c1csc2ccccc12`?
Dicer processing: 3.53*

Results for C#CCSc1ncc(C(=O)O)c(C(OC)OC)n1 ?
Dicer processing: 13.5

What do the screens show for `CC(C)N1C(=O)C(O)(CC(=O)c2ccc(F)cc2)c2ccccc21` (configuration not stated)?
Dicer processing: -1.44

How did COc1ccc(C2=Nn3c(COc4cc(C)ccc4Cl)nnc3SC2)cc1 do in these assays?
Dicer processing: -1.7

How did Clc1ccc2sc(N3CCCC3)nc2c1 do in these assays?
Dicer processing: -0.33

What do the screens show for `CCN(CC)CCn1c(C)nc2ccccc21`?
Dicer processing: -0.35

How did COC(=O)c1sc(-c2ccc(Cl)cc2)cc1NC(=O)Nc1cccs1 do in these assays?
Dicer processing: 3.42*

What do the screens show for `COc1cccc(Nc2nc(N)nc(CN3CCc4ccccc4C3)n2)c1`?
Dicer processing: 0.68

What do the screens show for `CCNc1nc(NC(C)C)nc(OCCNS(=O)(=O)c2ccc(C)cc2)n1`?
Dicer processing: 1.49

What do the screens show for `COC(=O)c1sc(C(F)(F)F)c(-c2ccccc2)c1N`?
Dicer processing: 0.54

How did CN(C)CCN1CNc2c(c(=O)n(C)c(=O)n2C)C1 do in these assays?
Dicer processing: 3.49*

How did Cc1ccc(Sc2ncc(C(=O)OCc3ccc(Cl)cc3)c(C(F)(F)F)n2)cc1 do in these assays?
Dicer processing: -2.56

How did COc1ccc(S(=O)(=O)Nc2ccc3oc(=O)sc3c2)cc1OC do in these assays?
Dicer processing: 3.44*

How did O=C(Nc1ccccc1)Oc1cccc(N2CCOCC2)c1 do in these assays?
Dicer processing: 3.3*

What do the screens show for `CC1(C)CC2CC(C)(CN2c2ccc(C(F)(F)F)cc2[N+](=O)[O-])C1` (configuration not stated)?
Dicer processing: -0.19

How did O=C(/C=C/Sc1ccccn1)c1ccc(Br)cc1 do in these assays?
Dicer processing: 3.03*

Results for COc1cccc(-c2nnc(SCc3ccccc3Cl)o2)c1 ?
Dicer processing: 0.14

What do the screens show for `CCc1ccccc1-n1c(SCC(O)C(F)(F)F)nc2ccccc2c1=O` (configuration not stated)?
Dicer processing: -0.29

Results for CCc1cc2c(=O)c(-c3ccc4ccccc4n3)coc2cc1OC ?
Dicer processing: 1.45

What do the screens show for `Brc1cc(-c2ccccn2)sc1Sc1ccccc1`?
Dicer processing: 0.68

Results for Cc1c(CNC(=O)c2cnn3c2NC(c2ccc(Br)cc2)CC3C(F)(F)F)cnn1C (configuration not stated) ?
Dicer processing: 0.01

What do the screens show for `Cn1c(CSCc2nc(-c3ccc(Cl)cc3)cs2)nnc1SCC(=O)Nc1ccc(Cl)cc1`?
Dicer processing: -0.37

Results for COc1ccc(C2C3C(=O)N(c4ccccc4)C(=O)C3ON2c2ccccc2)cc1 (configuration not stated) ?
Dicer processing: -0.29

Results for Cc1ccccc1NC(=O)/C=C/C(=O)O ?
Dicer processing: -0.63

What do the screens show for `CCC(=O)Nc1sc2c(c1C(=O)Nc1ccccc1Cl)CCC2`?
Dicer processing: 4.21*

What do the screens show for `CCCN1C(=O)C2(/C(=C(/O)c3ccc(C)c(F)c3)C(=O)C(=O)N2CCCOC)c2ccccc21` (configuration not stated)?
Dicer processing: 1.04

How did Cc1nn(Cc2ccc(C(=O)O)cc2)c(C)c1Cl do in these assays?
Dicer processing: 0.68

Results for Cc1ccc(Cl)cc1NC(=S)N(N)CCO ?
Dicer processing: 0.76

What do the screens show for `Cc1c(C)c(C)c(CSC2=NCC(C)N2)c(C)c1C` (configuration not stated)?
Dicer processing: 4.05*

How did O=C(O)c1ccc(-n2ccc(C(F)(F)F)n2)cc1 do in these assays?
Dicer processing: -0.73

Results for CCCNC(=O)Nc1n[nH]c(Nc2ccc(Cl)cc2)n1 ?
Dicer processing: 2.39

How did O=S(=O)(Nc1ccc(O)c(Cl)c1)c1cccs1 do in these assays?
Dicer processing: -0.89

Results for Cc1cc(C)c(Nc2nc3cc(Br)cc(C)c3s2)c(C)c1 ?
Dicer processing: 3.77*

What do the screens show for `COC(=O)CNC(=O)c1cccnc1Sc1ccc(C)cc1`?
Dicer processing: -0.49
